Unmarked numbers belong to inactive results. Calls come from the whole dose curve; as a rule, active = well fitted curve in the direction sought with a large enough effect; inactive = no such curve, though single readings can be large or run the other way.
Assay: qHTS Assay for Agonists of the Relaxin Receptor RXFP1: V1B SAR
Details: HEK293 V1B cells, cAMP TR-FRET, 30 min; series mostly up to 78.1 µM; activation: at the top concentration
Description: The relaxin hormone is involved in the variety of biological functions in normal tissues and diseases. The role of relaxin is well-established in female reproduction and parturition, mammary gland and endometrial development, maintenance of myometrial quiescence during pregnancy. Relaxin signaling through its G protein-coupled receptor (GPCR) RXFP1 results in ECM remodeling through regulation of collagen deposition, cell invasiveness, proliferation and overall tissue homeostasis. […] Recombinant human relaxin (rhRlx) is currently being tested in clinical trials as a protective agent in congestive heart failure, in treating severe preeclampsia, and as an anti-fibrotic agent in systemic sclerosis. Upon relaxin binding RXFP1 activation leads to the activation of adenylate cyclase (AC) via Gs. cAMP will activate PKA, which phosphorylates many signaling proteins. Thus, detection of cAMP increase is an easy and reliable indication of relaxin receptor activation. To screen for agonists of the relaxin receptor, a HEK293T cell line stably transfected with RXFP1 was used. RXFP1 activation was assayed by changes in cAMP levels as detected with a time-resolved fluorescence energy transfer (TR-FRET) cAMP detection kit. This assay measures activation of a cell expressing V1B, another GPCR targeted by relaxin, to determine the selectivity of compounds for RXFP1. NIH Chemical Genomics Center [NCGC] NIH Molecular Libraries Probe Production Centers Network [MLPCN] MLPCN Grant: R03 MH085705-01A1 Assay Submitter (PI): Alexander Agoulnik
This is a cell-based assay for cAMP second messenger response to screen for agonists of the RXFP2 receptor. The assay was conducted in the presence of a PDE4 inhibitor (Ro 20174). The cells were lysed and the cAMP levels were measured with a TR-FRET cAMP kit. Presence of cAMP in the cell lysate disrupts binding between the cryptate-labeled anti-cAMP and d2-labeled cAMP pair, leading to a decrease in the TR-FRET signal. Data were normalized to the controls for basal activity (buffer only) and 100% activity (29 nM porcine relaxin). The EC50 values were determined from concentration-response data modeled with the standard Hill equation 1536-well assay protocol for the HEK293 V1B cAMP assay: (1) Add 3 ul HEK293 RXFP2 cell culture. 2000 cells/well in DMEM/F12, 10% FBS, 1x Pen/Strep (dispensed offline with MultiDrop Combi). (2) Incubate 16-24 hr at 37C, 5% CO2. (3) Add 1 ul 400uM Ro20174 in DPBS, 0.05% BSA, 0.005% Tween 20. (3) Add 23 nl compounds in DMSO solution. Final concentration was 0.5 - 58 uM. (4) Incubate 30 min at 37C, 5% CO2. (5) Add 1 ul cAMP-d2 in lysis buffer (HTRF cAMP HiRange kit, CisBio). (6) Add 1 ul anti-cAMP antibody-cryptate in lysis buffer (HTRF cAMP HiRange kit, CisBio). (7) Incubate 30 min at room temperature. (6) Detect the assay plate in a ViewLux plate reader (PerkinElmer) with Ex=320 nm, Em1=615 nm and Em2=665 nm. Keywords: relaxin, RXFP1, RXFP2, G-protein coupled receptor, cAMP, agonist, high throughput screening, MLSMR, MLSCN, NIH Roadmap, qHTS and NCGC

In order of falling “activation” value:
1. CCOc1ccccc1C(=O)Nc1sccc1C(=O)Nc1cccc(S(=O)(=O)C(F)(F)F)c1  12.3%
2. O=C(Nc1cccc(C(F)(F)F)c1)c1ccccc1NC(=O)C1CCC1  8.48%
3. O=C(Nc1cccc(C(F)(F)F)c1)c1ccccc1NC(=O)C1CC1  8.37%
4. CCOc1ccccc1C(=O)Nc1ccccc1C(=O)Nc1cccc(C(F)(F)F)c1  7.36%
5. O=C(NCc1ccco1)c1ccccc1NC(=O)c1ccccc1NC(=O)C1CCCCC1  5.67%
6. CCOc1ccccc1-c1nc2c(C(=O)Nc3cccc(S(=O)(=O)C(F)(F)F)c3)cccc2[nH]1  5.06%
7. CCOc1ccccc1S(=O)(=O)Nc1ccccc1C(=O)Nc1cccc(S(=O)(=O)C(F)(F)F)c1  4.37%
8. COc1ccccc1-c1ccccc1C(=O)Nc1cccc(C(F)(F)F)c1  3.5%
9. CSc1cccc(NC(=O)c2ccccc2NC(=O)C2CCCCC2)c1  3.22%
10. O=C(Nc1cccc(C(F)(F)F)c1)c1ccccc1NC(=O)c1ccccc1OC(F)(F)F  2.56%
11. O=C(Nc1cccc(-c2cccc(C(F)(F)F)c2)c1)c1ccccc1NC(=O)C1CCCCC1  2.41%
12. O=C(Nc1ccc(C(F)(F)F)cc1)c1ccccc1NC(=O)C1CCCCC1  2.37%
13. CCOc1ccccc1C(=O)Nc1ncccc1C(=O)Nc1cccc(S(=O)(=O)C(F)(F)F)c1  2.36%
14. O=C(Nc1cccc(Br)c1)c1ccccc1NC(=O)C1CCCCC1  1.94%
15. CCC(CC)C(=O)Nc1ccccc1C(=O)Nc1cccc(C(F)(F)F)c1  1.55%
16. COc1ccccc1CNc1ccccc1C(=O)Nc1cccc(C(F)(F)F)c1  1.52%
17. O=C(Nc1cccc([N+](=O)[O-])c1)c1ccccc1NC(=O)C1CCCCC1  1.46%
18. O=C(Nc1cccc(SC(F)(F)F)c1)c1ccccc1NC(=O)C1CCCCC1  0.962%
19. COc1ccccc1C(=O)Nc1cccc(C(=O)Nc2cccc(C(F)(F)F)c2)c1  0.812%
20. Cc1ccc(NC(=O)c2ccccc2NC(=O)C2CCCCC2)cc1  0.657%
21. CCCOc1ccccc1C(=O)Nc1ccccc1C(=O)Nc1cccc(S(=O)(=O)C(F)(F)F)c1  0.371%
22. CC(C)Oc1ccccc1C(=O)Nc1ccccc1C(=O)Nc1cccc(S(=O)(=O)C(F)(F)F)c1  -0.72%
23. CCOc1ccccc1C(=O)Nc1ccccc1C(=O)Nc1cccc(S(=O)(=O)C(F)(F)F)c1  -0.766%
24. O=C(NCc1cccc(C(F)(F)F)c1)c1ccccc1NC(=O)C1CCCCC1  -0.791%
25. COc1cccc(OC)c1C(=O)Nc1ccccc1C(=O)Nc1cccc(C(F)(F)F)c1  -1.17%
26. CCSc1ccccc1C(=O)Nc1ccccc1C(=O)Nc1cccc(S(=O)(=O)C(F)(F)F)c1  -1.43%
27. O=C(Nc1ccccc1)c1ccccc1NC(=O)C1CCCCC1  -1.89%
28. COCCOc1ccccc1C(=O)Nc1ccccc1C(=O)Nc1cccc(C(F)(F)F)c1  -2.02%
29. Cc1ccccc1C(=O)Nc1ccccc1C(=O)Nc1cccc(C(F)(F)F)c1  -2.4%
30. COc1ccccc1C(=O)N(C)c1ccccc1C(=O)Nc1cccc(C(F)(F)F)c1  -2.85%
31. CC(C)(C)c1cccc(NC(=O)c2ccccc2NC(=O)C2CCCCC2)c1  -3.36%
32. COc1ccccc1C(=O)Nc1ccc(C(=O)Nc2cccc(C(F)(F)F)c2)cc1  -3.39%
33. COc1ccccc1C(=O)Nc1ccccc1C(=O)N(C)c1cccc(C(F)(F)F)c1  -3.58%
34. O=C(Nc1cccc(-c2ccccc2)c1)c1ccccc1NC(=O)C1CCCCC1  -3.61%
35. O=C(Nc1cccc(C(F)(F)F)c1)c1ccccc1NC(=O)C1CCCC1  -3.74%
36. COCCOc1ccccc1C(=O)Nc1cccc(C(F)(F)F)c1  -3.76%
37. O=C(Nc1cccc(F)c1)c1ccccc1NC(=O)C1CCCCC1  -4.78%
38. O=C(Nc1cccc(Cl)c1)c1ccccc1NC(=O)C1CCCCC1  -5.01%
39. O=C(Nc1ccccc1C(=O)Nc1cccc(C(F)(F)F)c1)c1cccnc1  -5.19%
40. COCCNc1ccccc1C(=O)Nc1cccc(C(F)(F)F)c1  -6.16%

Source: PubChem BioAssay AID602262 (National Center for Advancing Translational Sciences (NCATS), 2012)
